Test results from PubChem BioAssay (NCI).
Where “and” joins values, the source holds several entries; their conditions need not be identical. Equal values may be shown once. Compounds without any hit were thinned out: in the full panel of roughly 79,000, 15% have a hit. Some compounds were tested as several samples or in several runs, with calls that do not always agree. Calls of active or inactive are those of the source. No stated cut-off is given here; in the data, active means growth inhibition above about 70%; inactive means the rest.

Key:
[1] = NCI Yeast Anticancer Drug Screen. Data for the rad50 strain (AID 155);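 further: 0% = growth of vehicle-only cultures of the same strain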; conditions: S. cerevisiae rad50 strain growth inhibition, stronger effect = higher value
Method in brief: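 Readout: growth inhibition relative to vehicle-treated cultures. Compound exposure was carried out in a genetically defined yeast strain deficient in DNA damage repair.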

[2] = NCI Yeast Anticancer Drug Screen. Data for the mec2-1 strain (AID 157); conditions: S. cerevisiae mec2-1 strain, stronger effect = higher value
Method in brief: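 Mutant yeast (mec2-1) grown with compound; growth inhibition relative to vehicle control reported.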

[3] = NCI Yeast Anticancer Drug Screen. Data for the sgs1 mgt1 strain (AID 161);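 further: 0% = growth of cultures given vehicle only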; conditions: S. cerevisiae sgs1 mgt1 strain, stronger effect = higher value
Method in brief: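 Compounds are added to genetically altered yeast, and growth is compared with cultures given vehicle alone to give percent inhibition.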

[4] = NCI Yeast Anticancer Drug Screen. Data for the cln2 rad14 strain (AID 165);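 further: 0% = growth equal to vehicle treated cultures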; conditions: S. cerevisiae cln2 rad14 strain, stronger effect = higher value
Method in brief: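 Readout is yeast growth inhibition versus vehicle-treated controls, using a strain with cln2 and rad14 alterations exposed to compound.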

[5] = NCI Yeast Anticancer Drug Screen. Data for the bub3 strain (AID 167); conditions: S. cerevisiae bub3 mutant strain, stronger effect = higher value
Method in brief: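 Readout: yeast growth inhibition, expressed relative to vehicle-only wells. The test organism is a mutant strain from a panel with lesions in DNA repair or checkpoint genes.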

[6] = NCI Yeast Anticancer Drug Screen. Data for the mlh1 rad18 strain (AID 175); conditions: S. cerevisiae mlh1 rad18 strain growth inhibition, stronger effect = higher value
Method in brief: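 Genetically defined yeast (DNA repair-deficient) exposed to compounds; growth inhibition determined relative to vehicle.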

[7] = at 5.0 µM (retest, dose inferred, filed as 0.5)
[8] = at 50.0 µM (retest, dose inferred, filed as 5.0)

Measured: growth inhibition

COc1cc(/C=C/C(=O)NCCCCN=[N+]=[N-])ccc1OCc1ccccc1
inactive: [1]; [7] -1% | [1]; [8] -13% | [2]; [7] 1% | [2]; [8] -11% | [3]; [7] -7% | [3]; [8] 1% | [3]; at 50.0 µM 27.4% | [4]; [7] -9% | [4]; [8] -13% | [4]; at 50.0 µM -3.15% | [5]; [7] -6% | [5]; [8] -8% | [5]; at 50.0 µM 10.1% | [6]; [7] -3% | [6]; [8] -11% | [6]; at 50.0 µM 39.9%
active: [1]; at 50.0 µM 89.8% | [2]; at 50.0 µM 82.2%

Cc1nc2c(Br)cc(Br)cc2c(=O)n1-c1ccccc1NC1OC(CO)C(O)C(O)C1O (centres undefined)
-35.1% (inactive) and 75% (active): [6]; at 50.0 µM
inactive: [1]; [7] 9% | [1]; [8] 41% | [1]; at 50.0 µM -11.9% and 65.8% | [2]; [7] 5% | [2]; [8] 32% | [2]; at 50.0 µM -33.6% and 17.9% | [3]; [7] 7% | [3]; [8] 25% | [3]; at 50.0 µM -5.65% and 47.2% | [4]; [7] 11% | [4]; at 50.0 µM -54.8% and 64.5% | [5]; [7] 7% | [5]; [8] 56% | [6]; [7] -25% | [6]; [8] 67%
-31.3% (inactive) and 74.8% (active): [5]; at 50.0 µM
active: [4]; [8] 75%

COc1ccc2c(c1)C(Cc1ccc(Oc3ccc(CC4c5cc(OC)ccc5CC[N+]4(C)C)cc3)cc1)[N+](C)(C)CC2 (centres undefined)
inactive: [1]; [7] -12% | [1]; [8] 62% | [2]; [7] -6% | [2]; [8] 51% | [3]; [7] -7% | [4]; [7] -4% | [4]; [8] 54% | [5]; [7] -3% | [6]; [7] -10%
active: [1]; at 50.0 µM 96.8% | [2]; at 50.0 µM 97.2% | [3]; [8] 91% | [3]; at 50.0 µM 99.2% | [4]; at 50.0 µM 72% | [5]; [8] 82% | [5]; at 50.0 µM 84.7% | [6]; [8] 95% | [6]; at 50.0 µM 98.8%

CC(=O)OC1CCC2(C)C(CCC3C4CCC(OC(C)=O)C4(C)CCC32)O1 (centres undefined)
inactive: [1]; [7] -3% | [1]; at 50.0 µM 36.2% | [2]; [7] 5% | [2]; at 50.0 µM 15.1% | [3]; [7] -23% | [3]; at 50.0 µM 43.6% | [4]; [7] -6% | [4]; [8] 41% | [4]; at 50.0 µM 15% | [5]; [7] -2% | [5]; [8] 66% | [5]; at 50.0 µM 11.3% | [6]; [7] 6% | [6]; at 50.0 µM 24.4%
active: [1]; [8] 79% | [2]; [8] 95% | [3]; [8] 70% | [6]; [8] 93%

COC(=O)C1OC(OC(C)=O)C(OC(C)=O)C(OC(C)=O)C1OC(C)=O (centres undefined)
inactive: [1]; [7] -4% | [1]; [8] 5% | [1]; at 50.0 µM 7.25% and 3.25% | [2]; [7] -6% | [2]; [8] 8% | [2]; at 50.0 µM 14.4% and 8.2% | [3]; [7] -5% | [3]; [8] 9% | [3]; at 50.0 µM 7.05% and 10.9% | [4]; [7] 1% | [4]; [8] -2% | [4]; at 50.0 µM -12.2% and 60.5% | [5]; [7] -4% | [5]; [8] 11% | [5]; at 50.0 µM -7.15% and 24.6% | [6]; [7] -7% | [6]; [8] 14% | [6]; at 50.0 µM 16% and 9.3%

O=C(Nc1cccc2c(OC(=O)C(Cl)Cl)c(N=Nc3ccc(S(=O)(=O)Nc4nccs4)cc3)cc(N=Nc3ccc(S(=O)(=O)Nc4nccs4)cc3)c12)C(Cl)Cl (tested in a mixture with another compound)
39% (inactive) and 90% (active): [2]; [8]
93% (active) and 21% (inactive): [1]; [7]
29% (inactive) and 88% (active): [3]; [8]
6% (inactive) and 87% (active): [1]; [8]
41% (inactive) and 88% (active): [5]; [8]
34% (inactive) and 88% (active): [4]; [8]
71.8% (active) and 25.1% (inactive): [1]; at 50.0 µM
94% (active) and 19% (inactive): [3]; [7]
-14% (inactive) and 83% (active): [6]; [8]
93% (active) and 29% (inactive): [4]; [7]
85% (active) and 35% (inactive): [6]; [7]
90% (active) and 22% (inactive): [5]; [7]
81.3% (active) and 39.8% (inactive): [6]; at 50.0 µM
95% (active) and 10% (inactive): [2]; [7]
inactive: [2]; at 50.0 µM 62% and 38.1% | [3]; at 50.0 µM 67.2% and 18.3% | [4]; at 50.0 µM 56.5% and 31.9% | [5]; at 50.0 µM 50.2% and 47.1%

NNC(=O)c1ccc(NC(=O)CSc2nc3ccccc3s2)cc1
active: [1]; at 50.0 µM 92.7% | [2]; at 50.0 µM 79% | [3]; at 50.0 µM 96.2% | [5]; [8] 82% | [5]; at 50.0 µM 97.8% | [6]; [7] 86% | [6]; [8] 82% | [6]; at 50.0 µM 98.6%
inactive: [1]; [7] -4% | [1]; [8] 35% | [2]; [7] 6% | [2]; [8] 28% | [3]; [7] 9% | [3]; [8] 59% | [4]; [7] 0% | [4]; [8] 48% | [4]; at 50.0 µM 31.2% | [5]; [7] 52%

NC(=O)SCC(=O)NNc1ccccc1
48.1% (inactive) and 88.1% (active): [1]; at 50.0 µM
active: [3]; at 50.0 µM 87.8% | [4]; at 50.0 µM 82.2% | [5]; [8] 88% | [5]; at 50.0 µM 86% | [6]; [8] 81%
51.5% (inactive) and 88.9% (active): [6]; at 50.0 µM
inactive: [1]; [7] 16% | [1]; [8] 54% | [2]; [7] 1% | [2]; [8] 40% | [2]; at 50.0 µM 13.3% and 39.9% | [3]; [7] 5% | [3]; [8] 41% | [4]; [7] 11% | [4]; [8] 60% | [5]; [7] 13% | [6]; [7] 14%
